A word on the AC50: it is the midpoint of the concentration-response curve, whichever way the signal moves.

Results filed as inconclusive are left out. Some compounds were tested as several samples or in several runs, with calls that do not always agree. The source made the active and inactive calls. How the source made its calls, unless noted: active means hit-call score of the fitted dose curve at least 0.9, where 1 is the maximum; inconclusive means response in the unintended direction; inactive means score below 0.9.

Estrogen receptor beta (Homo sapiens), sequence (Q92731 whole entry, looked up, the tested form may be a part): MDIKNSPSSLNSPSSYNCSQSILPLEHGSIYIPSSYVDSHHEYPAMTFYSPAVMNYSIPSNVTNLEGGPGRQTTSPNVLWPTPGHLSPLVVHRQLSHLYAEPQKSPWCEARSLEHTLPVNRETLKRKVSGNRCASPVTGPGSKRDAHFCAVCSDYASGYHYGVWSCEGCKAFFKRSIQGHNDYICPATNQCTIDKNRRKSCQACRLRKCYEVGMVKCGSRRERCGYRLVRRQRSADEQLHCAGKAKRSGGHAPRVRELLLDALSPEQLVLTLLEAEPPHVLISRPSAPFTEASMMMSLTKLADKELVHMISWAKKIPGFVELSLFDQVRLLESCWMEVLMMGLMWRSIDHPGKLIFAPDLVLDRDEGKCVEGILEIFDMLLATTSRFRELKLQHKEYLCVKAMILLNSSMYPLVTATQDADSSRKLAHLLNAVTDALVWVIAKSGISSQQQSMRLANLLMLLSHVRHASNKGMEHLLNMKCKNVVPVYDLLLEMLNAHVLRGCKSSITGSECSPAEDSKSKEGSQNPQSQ
human Norepinephrine Transporter (NET), SLC6A2 (gene 6530), sequence (P23975 whole entry, looked up): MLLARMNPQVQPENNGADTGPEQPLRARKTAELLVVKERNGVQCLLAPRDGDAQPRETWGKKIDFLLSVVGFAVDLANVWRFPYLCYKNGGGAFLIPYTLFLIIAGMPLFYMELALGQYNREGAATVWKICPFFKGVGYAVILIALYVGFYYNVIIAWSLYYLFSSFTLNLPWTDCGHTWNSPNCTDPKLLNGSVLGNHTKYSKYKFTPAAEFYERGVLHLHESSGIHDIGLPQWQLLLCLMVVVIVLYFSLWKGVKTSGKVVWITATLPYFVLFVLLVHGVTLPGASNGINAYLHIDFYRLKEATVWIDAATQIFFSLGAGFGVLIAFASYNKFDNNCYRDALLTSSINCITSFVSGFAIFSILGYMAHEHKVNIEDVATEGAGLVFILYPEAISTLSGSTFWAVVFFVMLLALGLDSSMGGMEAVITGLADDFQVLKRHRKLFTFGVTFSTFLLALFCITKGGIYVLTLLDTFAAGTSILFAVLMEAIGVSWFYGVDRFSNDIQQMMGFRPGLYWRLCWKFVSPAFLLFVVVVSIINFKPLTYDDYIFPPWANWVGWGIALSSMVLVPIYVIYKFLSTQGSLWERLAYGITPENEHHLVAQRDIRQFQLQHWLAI
mouse Estrogen Receptor alpha (Era), Esr1 (gene 13982), sequence (P19785 whole entry, looked up): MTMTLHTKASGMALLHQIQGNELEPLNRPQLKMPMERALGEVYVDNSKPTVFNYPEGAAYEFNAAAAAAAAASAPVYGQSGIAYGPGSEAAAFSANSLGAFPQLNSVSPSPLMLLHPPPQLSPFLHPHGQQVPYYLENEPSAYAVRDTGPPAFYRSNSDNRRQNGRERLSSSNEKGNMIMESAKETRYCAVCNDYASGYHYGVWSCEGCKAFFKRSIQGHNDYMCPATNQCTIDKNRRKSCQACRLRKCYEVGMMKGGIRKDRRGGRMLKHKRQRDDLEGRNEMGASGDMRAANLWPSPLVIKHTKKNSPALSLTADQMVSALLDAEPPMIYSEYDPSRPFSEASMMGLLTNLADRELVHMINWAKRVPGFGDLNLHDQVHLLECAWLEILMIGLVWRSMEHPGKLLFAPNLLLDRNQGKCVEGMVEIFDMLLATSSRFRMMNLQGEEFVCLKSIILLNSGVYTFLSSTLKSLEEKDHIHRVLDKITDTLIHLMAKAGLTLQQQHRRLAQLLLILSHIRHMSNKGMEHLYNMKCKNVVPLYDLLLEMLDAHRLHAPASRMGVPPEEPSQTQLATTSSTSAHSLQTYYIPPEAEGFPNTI
Estrogen receptor (Homo sapiens), sequence (P03372 whole entry, looked up): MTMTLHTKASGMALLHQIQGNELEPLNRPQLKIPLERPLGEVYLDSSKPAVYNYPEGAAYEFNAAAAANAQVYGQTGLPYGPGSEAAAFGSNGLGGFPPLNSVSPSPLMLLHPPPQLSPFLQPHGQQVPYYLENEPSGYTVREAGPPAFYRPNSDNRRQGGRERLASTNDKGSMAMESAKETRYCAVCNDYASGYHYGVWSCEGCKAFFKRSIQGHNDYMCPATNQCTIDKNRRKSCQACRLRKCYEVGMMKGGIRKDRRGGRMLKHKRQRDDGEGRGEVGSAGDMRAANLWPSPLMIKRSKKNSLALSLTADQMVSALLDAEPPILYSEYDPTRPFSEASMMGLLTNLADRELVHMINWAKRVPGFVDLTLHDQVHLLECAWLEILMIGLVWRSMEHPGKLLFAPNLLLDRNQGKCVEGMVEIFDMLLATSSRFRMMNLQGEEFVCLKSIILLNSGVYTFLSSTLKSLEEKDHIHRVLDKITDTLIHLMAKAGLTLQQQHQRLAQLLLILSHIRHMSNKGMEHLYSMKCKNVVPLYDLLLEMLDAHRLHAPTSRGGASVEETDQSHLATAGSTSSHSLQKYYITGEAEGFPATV

For one experiment, the target named is human Dopamine Transporter (DAT), SLC6A3 (gene 6531) (UniProt Q01959). The experiment can be described thus: NVS_TR_hDAT: NovaScreen (NVS) Transporter Assay for human Dopamine Transporter (DAT) (AID 2283374).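 Further: activity means loss of bound radioligand signal relative to DMSO.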 Summed up: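 Cell-free radioligand displacement binding at human DAT, 1 h after dosing, with filtration and scintillation counting. Primary screen in duplicate at 25 uM, actives then in concentration series. Loss of bound signal versus DMSO scored.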
human Dopamine Transporter (DAT), SLC6A3 (gene 6531), sequence (Q01959 whole entry, looked up): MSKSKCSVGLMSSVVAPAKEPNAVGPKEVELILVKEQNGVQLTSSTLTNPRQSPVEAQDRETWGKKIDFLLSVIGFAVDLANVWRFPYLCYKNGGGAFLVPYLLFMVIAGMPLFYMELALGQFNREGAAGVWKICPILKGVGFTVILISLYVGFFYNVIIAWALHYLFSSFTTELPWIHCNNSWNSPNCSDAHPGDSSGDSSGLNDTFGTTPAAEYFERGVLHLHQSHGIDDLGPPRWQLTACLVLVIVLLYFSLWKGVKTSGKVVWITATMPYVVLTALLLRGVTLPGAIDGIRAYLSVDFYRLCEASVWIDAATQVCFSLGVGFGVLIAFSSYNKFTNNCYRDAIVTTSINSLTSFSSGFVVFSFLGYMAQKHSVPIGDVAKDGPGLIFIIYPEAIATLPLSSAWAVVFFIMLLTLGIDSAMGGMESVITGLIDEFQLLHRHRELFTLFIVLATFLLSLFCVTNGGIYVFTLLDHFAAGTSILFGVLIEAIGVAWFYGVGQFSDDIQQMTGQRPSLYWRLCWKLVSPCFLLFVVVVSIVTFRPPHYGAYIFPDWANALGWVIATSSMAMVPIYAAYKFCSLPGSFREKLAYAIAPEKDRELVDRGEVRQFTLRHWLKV
Turning to `CC(=O)N1CCN(c2ccc(OC[C@H]3CO[C@](Cn4ccnc4)(c4ccc(Cl)cc4Cl)O3)cc2)CC1`, the AC50 was 11.2 µM (active).

As to `CCCCCCCCCC(=O)O`, the outcome was inactive.

As to `O=C=NCCCCCCN=C=O`, the AC50 was 16.3 µM (active).

As for `O=c1[nH]sc2ccccc12`, the AC50 was 21.4 µM (active).

As for `CC/C(=C(/CC)c1ccc(O)cc1)c1ccc(O)cc1`, the AC50 was 16.2 µM (active).

The target in a further experiment is human Norepinephrine Transporter (NET), SLC6A2 (gene 6530) (UniProt P23975). The experiment can be described thus: NVS_TR_hNET: NovaScreen (NVS) Transporter Assay for human Norepinephrine Transporter (NET) (AID 2283377).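 On AC50: displacement of radioligand from human NET seen as loss of scintillation signal.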 Summed up:
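Cell-free radioligand binding using CHO-derived membrane protein expressing human NET, read by filter scintillation counting 1 h after dosing; loss of signal vs DMSO. Initial duplicate screen at 25 uM, actives retested in concentration series.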
As to `CC(=O)N1CCN(c2ccc(OC[C@H]3CO[C@](Cn4ccnc4)(c4ccc(Cl)cc4Cl)O3)cc2)CC1`, the AC50 is 9.91 µM (active).

In the case of `Clc1ccccc1C(c1ccccc1)(c1ccccc1)n1ccnc1`, the molecule was classed as inactive.

For `O=C(OCCCCCCOC(=O)c1ccccc1)c1ccccc1`, the result was inactive.

`Cc1cn([C@H]2C[C@H](N=[N+]=[N-])[C@@H](CO)O2)c(=O)[nH]c1=O`: the molecule was classed as inactive.

As for `CC/C(=C(/CC)c1ccc(O)cc1)c1ccc(O)cc1`, the result was inactive.

For another experiment, the target named is mouse Estrogen Receptor alpha (Era), Esr1 (gene 13982) (UniProt P19785). The experiment can be described thus: NVS_NR_mERa: NovaScreen (NVS) Nuclear Receptor Binding Assay for mouse Estrogen Receptor alpha (Era) (AID 2283378).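 Further: hit means loss of bound radioligand signal relative to DMSO.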 Summed up:
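Extracted mouse Era incubated with tritiated or iodinated radioligand plus test chemical, 18 h. Bound fraction separated on filters, counted by scintillation. DMSO = negative control/baseline; duplicate single-point at 25 uM, then concentration-response follow-up.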
`CC(=O)N1CCN(c2ccc(OC[C@H]3CO[C@](Cn4ccnc4)(c4ccc(Cl)cc4Cl)O3)cc2)CC1`: the molecule was called inactive.

With `CCCCCCCCCCCO`, the molecule was called inactive.

Take `CCCCCCCCN(C)CCCCCCCC`: the call was inactive.

In the case of `Clc1ccccc1C(c1ccccc1)(c1ccccc1)n1ccnc1`, the molecule was classed as inactive.

As for `CC(C)(c1cc(Br)c(O)c(Br)c1)c1cc(Br)c(O)c(Br)c1`, the molecule was classed as inactive.

In the case of `C[C@]12CC[C@@H]3c4ccc(O)cc4CC[C@H]3[C@@H]1CCC2=O`, the AC50 was 7.03 nM (active) [middle of 4 runs] and the call was inactive.

Take `CC(C)(C)c1cc(/C=C2\SC(N)=NC2=O)cc(C(C)(C)C)c1O`: the molecule was called inactive.

The next experiment deals with Agonist Androgen Response Element (ARE), AR (gene 367) (UniProt P10275). The experiment can be described thus: OT_AR_ARELUC_AG_1440: Odyssey Thera (OT) 24-hour CHO-K1 Luciferase Assay for Agonist Androgen Response Element (ARE) (AID 2283379). The procedure, abridged: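 CHO-K1 cells carrying an ARE-driven luciferase reporter were exposed to compounds for 24 h. Luminescence was then read after adding a D-luciferin/ATP mix, and activity was scored as a gain in signal over DMSO vehicle.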
Agonist Androgen Response Element (ARE), AR (gene 367), sequence (P10275 whole entry, looked up): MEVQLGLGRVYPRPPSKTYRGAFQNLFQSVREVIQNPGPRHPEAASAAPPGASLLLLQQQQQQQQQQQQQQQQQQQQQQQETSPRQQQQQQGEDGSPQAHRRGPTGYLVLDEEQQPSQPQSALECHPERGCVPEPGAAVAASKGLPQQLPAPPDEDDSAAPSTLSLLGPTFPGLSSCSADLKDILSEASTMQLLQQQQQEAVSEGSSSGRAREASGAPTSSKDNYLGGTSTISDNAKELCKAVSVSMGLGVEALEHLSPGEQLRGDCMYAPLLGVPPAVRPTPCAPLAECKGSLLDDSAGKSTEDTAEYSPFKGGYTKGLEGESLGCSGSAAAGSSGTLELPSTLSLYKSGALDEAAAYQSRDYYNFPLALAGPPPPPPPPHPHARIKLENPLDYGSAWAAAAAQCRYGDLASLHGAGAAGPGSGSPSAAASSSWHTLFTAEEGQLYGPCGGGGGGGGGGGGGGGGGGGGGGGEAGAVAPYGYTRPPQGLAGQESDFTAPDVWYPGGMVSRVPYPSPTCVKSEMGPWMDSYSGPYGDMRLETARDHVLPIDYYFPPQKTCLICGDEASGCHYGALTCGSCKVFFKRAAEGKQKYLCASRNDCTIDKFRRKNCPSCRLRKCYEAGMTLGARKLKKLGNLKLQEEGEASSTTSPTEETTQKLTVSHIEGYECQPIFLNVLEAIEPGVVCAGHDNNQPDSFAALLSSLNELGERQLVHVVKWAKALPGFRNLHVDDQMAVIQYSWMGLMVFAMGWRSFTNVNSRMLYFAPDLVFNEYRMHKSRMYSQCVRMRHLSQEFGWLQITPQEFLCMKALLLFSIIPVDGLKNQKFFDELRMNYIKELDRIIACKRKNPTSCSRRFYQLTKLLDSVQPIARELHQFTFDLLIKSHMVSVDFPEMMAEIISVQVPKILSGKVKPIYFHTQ
`CCCCCCCCN(C)CCCCCCCC`: the molecule was classed as inactive.

With `CCCCCCCCCC(=O)O`, the molecule was called inactive.

As to `CCCC(=O)OCCC(C)C`, the result was inactive.

In the case of `OCCO`, the molecule was called inactive.

Turning to `CCN(Cc1cccnc1)C(=O)c1cccc(Cl)c1[C@]1(C)C(=O)N(Cc2ccc(OC)cc2OC)c2ccc(Cl)cc21`, the result was inactive.

As for `Cc1ccc(C(C)C)cc1`, the molecule was classed as inactive.

As to `Cc1occc1C(=O)Nc1ccc(C(=O)N2CCC(F)(F)/C(=C\C(=O)N3CCC(N4CCCCC4)CC3)c3ccccc32)cc1`, the molecule was called inactive.

With `COCC(C)OCC(C)OCC(C)O` (configuration not stated), the molecule was called inactive.

In another experiment the target is Estrogen receptor beta (Homo sapiens) (UniProt Q92731). In words: OT_ER_ERbERb_1440: Odyssey Thera (OT) 24-hour HEK293T Protein-Complementation Assay for Estrogen Receptor-beta/-beta Homodimer (AID 2283380).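 Further: scored as signal increase over DMSO baseline for both agonists and antagonists.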 Summed up:
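HEK293T cells stably expressing ER beta LBD (aa 310-547) homodimer fragment-complementation reporter, dosed 24 h. Cells formaldehyde-fixed, Draq5-stained; gain in nuclear (agonist) or nuclear plus cytoplasmic (antagonist) fluorescence versus DMSO read by laser scanning cytometry.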
Take `CC(=O)N1CCN(c2ccc(OC[C@H]3CO[C@](Cn4ccnc4)(c4ccc(Cl)cc4Cl)O3)cc2)CC1`: the result was inactive.

`O=c1ccc2ccccc2o1`: the call was inactive.

Consider `CCCCCCCCCCCO`, for which the call was inactive.

For the molecule `CCCCCCCCCCCCO`, the molecule was classed as inactive.

In the case of `Cc1cc2c(cc1C(F)(F)F)N(C(=O)Nc1ccc(Oc3cccnc3C)nc1)CC2`, the outcome was inactive.

For the molecule `OC12N=C(c3ccccc3)SC1Cc1cc(Cl)ccc12` (configuration not stated), the molecule was classed as inactive.

For `Cc1ccc2oc(CN(Cc3ccccc3)C(=O)Nc3c(F)cc(F)cc3F)c(-c3ccc(Cl)cc3)c2c1`, the outcome was inactive.

As for `Clc1ccccc1C(c1ccccc1)(c1ccccc1)n1ccnc1`, the call was inactive.

Consider `CC(C)(c1cc(Br)c(O)c(Br)c1)c1cc(Br)c(O)c(Br)c1`, for which the result was inactive.

As to `NC(=O)c1nc(-c2cccc(-c3cc(F)ccc3OCC(F)(F)C(F)(F)F)c2)n[nH]1`, the result was inactive.

Take `COc1cccc([C@H](O)C2CCN(CCc3ccc(F)cc3)CC2)c1OC`: the molecule was called inactive.

On to `CO[C@H]1/C=C/O[C@@]2(C)Oc3c(C)c(O)c4c(O)c(c(/C=N/N5CCN(C)CC5)c(O)c4c3C2=O)NC(=O)/C(C)=C\C=C\[C@H](C)[C@H](O)[C@@H](C)[C@@H](O)[C@@H](C)[C@H](OC(C)=O)[C@@H]1C`, for which the call was inactive.

For `CCO[Si](CCCNC(N)=O)(OCC)OCC`, the molecule was classed as inactive.

With `CC[C@@H]1C[C@H](N(Cc2cc(C(F)(F)F)cc(C(F)(F)F)c2)C(C)=O)c2cc(C(F)(F)F)ccc2N1C(=O)OC(C)C`, the result was inactive.

With `O=C=NCCCCCCN=C=O`, the outcome was inactive.

On to `CN1C(=O)CC[C@H]1c1cccnc1`, for which the molecule was called inactive.

As for `O=c1[nH]sc2ccccc12`, the result was inactive.

Take `CCN(Cc1cccnc1)C(=O)c1cccc(Cl)c1[C@]1(C)C(=O)N(Cc2ccc(OC)cc2OC)c2ccc(Cl)cc21`: the molecule was classed as inactive.

Regarding `CCCCOC(=O)CC(CC(=O)OCCCC)(OC(C)=O)C(=O)OCCCC`, the outcome was inactive.

In the case of `CCN(Cc1cccc(S(=O)(=O)O)c1)c1ccc(C(=C2C=CC(=[N+](CC)Cc3cccc(S(=O)(=O)O)c3)C=C2)c2ccccc2S(=O)(=O)[O-])cc1`, the result was inactive.

`Cc1occc1C(=O)Nc1ccc(C(=O)N2CCC(F)(F)/C(=C\C(=O)N3CCC(N4CCCCC4)CC3)c3ccccc32)cc1`: the outcome was inactive.

Consider `CC(C)(C)c1cc(/C=C2\SC(N)=NC2=O)cc(C(C)(C)C)c1O`, for which the outcome was inactive.

In the case of `COCC(C)OCC(C)OCC(C)O` (configuration not stated), the outcome was inactive.

The target of another experiment is Estrogen receptor (Homo sapiens) (UniProt P03372). The experiment can be described thus: OT_ERa_GFPERaERE_0480: Odyssey Thera (OT) 8-hour HeLa Transcription Induction Assay for Estrogen Receptor (AID 2283381; active means hit-call score of the fitted dose curve at least 0.9, where 1 is the maximum; inactive means score below 0.9). The procedure, abridged:
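Cells (HeLa) receive compound; after 8 h, reporter fluorescence is imaged and quantified by high-content analysis. Gain-of-signal relative to DMSO gives the endpoint.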
As to `CC(=O)N1CCN(c2ccc(OC[C@H]3CO[C@](Cn4ccnc4)(c4ccc(Cl)cc4Cl)O3)cc2)CC1`, the AC50 is 81.2 µM (active).

Turning to `O=c1ccc2ccccc2o1`, the molecule was called inactive.

Turning to `CCCCCCCCCCCO`, the outcome was inactive.

In the case of `CCCCCCCCN(C)CCCCCCCC`, the result was inactive.

For the molecule `Cc1cccc2ccccc12`, the result was inactive.

For the molecule `CCCCCCCCOc1ccc(C(=O)c2ccccc2)c(O)c1`, the molecule was called inactive.

With `CCCCCCCCCCCCO`, the result was inactive.

For the molecule `Cc1cc2c(cc1C(F)(F)F)N(C(=O)Nc1ccc(Oc3cccnc3C)nc1)CC2`, the outcome was inactive.

As for `OC12N=C(c3ccccc3)SC1Cc1cc(Cl)ccc12` (configuration not stated), the molecule was classed as inactive.

Regarding `Cc1ccc2oc(CN(Cc3ccccc3)C(=O)Nc3c(F)cc(F)cc3F)c(-c3ccc(Cl)cc3)c2c1`, the result was inactive.

Regarding `Clc1ccccc1C(c1ccccc1)(c1ccccc1)n1ccnc1`, the AC50 is 79 µM (active).

As for `NC(=O)c1nc(-c2cccc(-c3cc(F)ccc3OCC(F)(F)C(F)(F)F)c2)n[nH]1`, the molecule was called inactive.

`COc1cccc([C@H](O)C2CCN(CCc3ccc(F)cc3)CC2)c1OC`: the result was inactive.

`CCO[Si](CCCNC(N)=O)(OCC)OCC`: the outcome was inactive.

Turning to `CC[C@@H]1C[C@H](N(Cc2cc(C(F)(F)F)cc(C(F)(F)F)c2)C(C)=O)c2cc(C(F)(F)F)ccc2N1C(=O)OC(C)C`, the call was inactive.

In the case of `O=C=NCCCCCCN=C=O`, the molecule was called inactive.

Regarding `O=C(OCCCCCCOC(=O)c1ccccc1)c1ccccc1`, the call was inactive.

`O=C(O)c1ccccc1C(=O)OCc1ccccc1`: the outcome was inactive.

For `O=c1[nH]sc2ccccc12`, the AC50 is 91.7 µM (active).

Take `CCCC(=O)OCCC(C)C`: the outcome was inactive.

With `OCCO`, the call was inactive.

Take `CCN(Cc1cccnc1)C(=O)c1cccc(Cl)c1[C@]1(C)C(=O)N(Cc2ccc(OC)cc2OC)c2ccc(Cl)cc21`: the result was inactive.

On to `Cc1ccc(C(C)C)cc1`, for which the outcome was inactive.

As to `CCN(Cc1cccc(S(=O)(=O)O)c1)c1ccc(C(=C2C=CC(=[N+](CC)Cc3cccc(S(=O)(=O)O)c3)C=C2)c2ccccc2S(=O)(=O)[O-])cc1`, the call was inactive.

Turning to `Cc1occc1C(=O)Nc1ccc(C(=O)N2CCC(F)(F)/C(=C\C(=O)N3CCC(N4CCCCC4)CC3)c3ccccc32)cc1`, the outcome was inactive.

Take `Cc1cn([C@H]2C[C@H](N=[N+]=[N-])[C@@H](CO)O2)c(=O)[nH]c1=O`: the outcome was inactive.

As for `CC(C)(C)c1cc(/C=C2\SC(N)=NC2=O)cc(C(C)(C)C)c1O`, the molecule was classed as inactive.

For the molecule `COCC(C)OCC(C)OCC(C)O` (configuration not stated), the molecule was called inactive.

These data come from PubChem BioAssay (EPA / NIEHS).
